Targets with a hit are over-represented here; the source holds about 8,800 in all. About 0.5% of all pairs of compound and target were hits. Values without a mark were called inactive.

Our source for the log2 fold change values is the supplement of paper PMC10849652.

Holding throughout (test): log2 fold change, soluble protein after heating vs DMSO (PISA); higher = thermal stabilisation; K562 lysate, 10 uM; active = over 0.2 and 3.5 SD of the protein, either way, in both replicates (recomputed)
Compound in assay [1]: C1=CC=C(C=C1)[C@H](COC2=CC3=C(C=C2)NC(=O)N3)NC(=O)C4=CC=CN(C4=O)CC5=CC(=C(C=C5)F)F
Summed up: (§1)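 Soluble protein was defined as the supernatant remaining after 21,000xg for 90 min, following pooling of heated aliquots and adjustment to 0.5% NP-40 at 4°C. Before that, crude K562 extract at 1 mg/mL protein in PBS pH 7.4 with 1 mM MgCl2 was treated with 10 μM compound for 30 min and heated for 3 min across 48°C-58°C. Quantification used TMTpro 16plex LC-MS/MS with channel sums equalised, and values are log-two fold changes in thermal stability relative to solvent controls from duplicates.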

Compound in assay [2]: CC1=C(SC2=C1C(=N[C@H](C3=NN=C(N32)C)CC(=O)N)C4=CC=C(C=C4)Cl)C
Summed up:
as §1

Compound in assay [3]: CC1=C2C(=CC=C1)N=C(N(C2=O)C3=CC=CC=C3C)CN4C=NC5=C(N=CN=C54)N
A digest of the protocol:
as §1

Compound in assay [4]: Cc1sc2c(c1C)C(c1ccc(Cl)cc1)=N[C@@H](CC(=O)OC(C)(C)C)c1nnc(C)n1-2
A digest of the protocol: as §1

Compound in assay [5]: c1ccc([C@@H]2C[C@H]2NC2CCNCC2)cc1
Summed up:
as §1

UniProt Q9NRW3, sequence (Q9NRW3 whole entry, looked up): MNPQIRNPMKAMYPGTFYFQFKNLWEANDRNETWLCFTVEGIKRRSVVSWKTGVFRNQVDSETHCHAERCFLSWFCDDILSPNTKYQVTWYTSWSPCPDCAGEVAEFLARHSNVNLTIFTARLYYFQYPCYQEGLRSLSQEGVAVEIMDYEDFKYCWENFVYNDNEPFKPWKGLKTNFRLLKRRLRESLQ
UniProt Q13155, sequence (Q13155 whole entry, looked up): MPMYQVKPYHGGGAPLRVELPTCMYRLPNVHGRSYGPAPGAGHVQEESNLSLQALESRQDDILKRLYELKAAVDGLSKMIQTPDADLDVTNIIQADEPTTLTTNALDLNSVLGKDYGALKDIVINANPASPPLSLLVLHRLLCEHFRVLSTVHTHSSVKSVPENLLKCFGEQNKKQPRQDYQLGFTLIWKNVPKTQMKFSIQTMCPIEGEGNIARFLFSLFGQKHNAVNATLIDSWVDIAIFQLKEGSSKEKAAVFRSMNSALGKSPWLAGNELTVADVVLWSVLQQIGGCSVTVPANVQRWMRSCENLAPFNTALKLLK
UniProt P30837, sequence (P30837 whole entry, looked up): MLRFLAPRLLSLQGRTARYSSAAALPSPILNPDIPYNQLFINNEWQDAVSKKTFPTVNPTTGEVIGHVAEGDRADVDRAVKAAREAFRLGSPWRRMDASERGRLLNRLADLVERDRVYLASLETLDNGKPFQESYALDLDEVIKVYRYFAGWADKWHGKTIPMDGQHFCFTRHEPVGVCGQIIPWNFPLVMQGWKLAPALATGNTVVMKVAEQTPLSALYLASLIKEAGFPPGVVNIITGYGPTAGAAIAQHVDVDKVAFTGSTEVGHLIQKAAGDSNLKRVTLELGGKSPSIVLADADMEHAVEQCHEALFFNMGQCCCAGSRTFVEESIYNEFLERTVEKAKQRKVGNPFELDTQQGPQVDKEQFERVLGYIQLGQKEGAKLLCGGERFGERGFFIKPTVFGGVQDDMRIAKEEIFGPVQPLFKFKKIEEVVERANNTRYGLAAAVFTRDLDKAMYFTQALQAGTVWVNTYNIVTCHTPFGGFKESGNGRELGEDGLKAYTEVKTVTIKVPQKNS
UniProt Q9UJX3, sequence (Q9UJX3 whole entry, looked up): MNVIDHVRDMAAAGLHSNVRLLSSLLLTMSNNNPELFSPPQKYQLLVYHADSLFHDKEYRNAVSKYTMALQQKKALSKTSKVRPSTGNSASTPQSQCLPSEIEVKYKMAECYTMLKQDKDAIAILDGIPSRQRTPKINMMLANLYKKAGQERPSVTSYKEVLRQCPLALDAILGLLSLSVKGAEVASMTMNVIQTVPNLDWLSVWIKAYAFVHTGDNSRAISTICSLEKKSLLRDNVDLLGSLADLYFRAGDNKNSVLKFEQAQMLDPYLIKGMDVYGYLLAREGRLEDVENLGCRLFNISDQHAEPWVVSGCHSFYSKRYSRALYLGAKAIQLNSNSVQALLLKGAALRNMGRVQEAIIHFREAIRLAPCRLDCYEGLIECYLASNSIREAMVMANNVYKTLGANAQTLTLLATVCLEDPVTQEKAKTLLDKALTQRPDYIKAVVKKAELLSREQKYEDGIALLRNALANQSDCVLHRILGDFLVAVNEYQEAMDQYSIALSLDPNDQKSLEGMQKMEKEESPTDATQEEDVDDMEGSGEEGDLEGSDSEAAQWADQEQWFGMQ
UniProt Q9BTT0, sequence (Q9BTT0 whole entry, looked up): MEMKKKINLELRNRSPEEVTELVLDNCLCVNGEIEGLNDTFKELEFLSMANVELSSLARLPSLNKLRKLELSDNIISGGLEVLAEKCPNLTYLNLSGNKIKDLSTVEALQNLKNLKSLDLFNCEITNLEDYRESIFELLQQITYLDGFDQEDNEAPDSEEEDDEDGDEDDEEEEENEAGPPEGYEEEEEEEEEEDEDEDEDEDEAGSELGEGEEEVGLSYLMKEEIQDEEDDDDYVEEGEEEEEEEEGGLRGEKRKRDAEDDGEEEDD
UniProt Q9Y303, sequence (Q9Y303 whole entry, looked up): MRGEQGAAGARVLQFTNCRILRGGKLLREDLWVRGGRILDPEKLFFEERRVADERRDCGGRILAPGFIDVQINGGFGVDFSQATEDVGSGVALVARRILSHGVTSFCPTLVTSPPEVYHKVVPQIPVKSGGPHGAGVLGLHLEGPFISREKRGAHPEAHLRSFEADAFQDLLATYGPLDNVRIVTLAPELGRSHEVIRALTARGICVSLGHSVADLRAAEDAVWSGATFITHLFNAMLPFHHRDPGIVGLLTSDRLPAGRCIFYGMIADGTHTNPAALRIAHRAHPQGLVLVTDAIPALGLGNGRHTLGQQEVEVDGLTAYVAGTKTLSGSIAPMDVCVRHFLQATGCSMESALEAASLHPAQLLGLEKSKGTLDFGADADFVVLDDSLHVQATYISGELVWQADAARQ
UniProt Q99943, sequence (Q99943 whole entry, looked up): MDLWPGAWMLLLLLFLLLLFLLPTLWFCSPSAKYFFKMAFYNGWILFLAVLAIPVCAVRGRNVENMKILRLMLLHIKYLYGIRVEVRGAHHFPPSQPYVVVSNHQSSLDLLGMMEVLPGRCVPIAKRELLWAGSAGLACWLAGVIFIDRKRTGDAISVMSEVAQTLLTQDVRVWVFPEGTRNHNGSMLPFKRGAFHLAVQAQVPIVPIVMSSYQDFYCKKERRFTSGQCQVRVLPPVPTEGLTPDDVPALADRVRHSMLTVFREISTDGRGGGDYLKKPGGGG
UniProt Q9UHB7, sequence (Q9UHB7 whole entry, looked up): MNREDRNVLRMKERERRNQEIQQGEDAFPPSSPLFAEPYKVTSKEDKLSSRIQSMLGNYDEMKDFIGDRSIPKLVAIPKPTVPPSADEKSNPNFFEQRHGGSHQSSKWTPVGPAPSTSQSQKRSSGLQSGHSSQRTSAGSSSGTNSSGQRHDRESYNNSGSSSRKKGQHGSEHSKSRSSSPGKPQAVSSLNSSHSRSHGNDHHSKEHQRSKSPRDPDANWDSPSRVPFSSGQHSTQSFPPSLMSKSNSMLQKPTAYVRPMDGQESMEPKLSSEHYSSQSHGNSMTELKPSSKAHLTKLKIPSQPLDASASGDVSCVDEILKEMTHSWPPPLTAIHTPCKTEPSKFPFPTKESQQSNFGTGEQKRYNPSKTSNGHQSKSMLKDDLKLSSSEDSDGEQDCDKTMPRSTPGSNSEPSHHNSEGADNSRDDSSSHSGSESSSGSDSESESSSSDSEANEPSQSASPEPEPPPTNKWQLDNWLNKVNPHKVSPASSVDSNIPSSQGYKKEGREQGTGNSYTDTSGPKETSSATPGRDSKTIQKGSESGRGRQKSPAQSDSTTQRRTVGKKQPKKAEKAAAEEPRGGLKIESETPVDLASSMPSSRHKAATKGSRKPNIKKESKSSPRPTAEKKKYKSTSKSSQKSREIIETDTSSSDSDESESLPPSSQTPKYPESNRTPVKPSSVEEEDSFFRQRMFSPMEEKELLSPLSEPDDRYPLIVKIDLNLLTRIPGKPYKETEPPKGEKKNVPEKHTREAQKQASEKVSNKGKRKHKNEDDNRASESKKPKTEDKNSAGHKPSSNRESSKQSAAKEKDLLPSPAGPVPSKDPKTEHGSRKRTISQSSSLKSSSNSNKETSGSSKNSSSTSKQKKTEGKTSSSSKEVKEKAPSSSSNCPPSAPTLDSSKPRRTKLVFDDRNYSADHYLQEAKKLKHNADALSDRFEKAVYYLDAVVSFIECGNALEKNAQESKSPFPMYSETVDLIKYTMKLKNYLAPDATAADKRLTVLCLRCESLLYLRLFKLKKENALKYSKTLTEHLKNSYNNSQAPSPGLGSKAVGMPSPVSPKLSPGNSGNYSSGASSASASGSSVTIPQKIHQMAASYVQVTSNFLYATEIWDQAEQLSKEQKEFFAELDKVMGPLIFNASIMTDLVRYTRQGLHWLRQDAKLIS
UniProt Q9BVK2, sequence (Q9BVK2 whole entry, looked up): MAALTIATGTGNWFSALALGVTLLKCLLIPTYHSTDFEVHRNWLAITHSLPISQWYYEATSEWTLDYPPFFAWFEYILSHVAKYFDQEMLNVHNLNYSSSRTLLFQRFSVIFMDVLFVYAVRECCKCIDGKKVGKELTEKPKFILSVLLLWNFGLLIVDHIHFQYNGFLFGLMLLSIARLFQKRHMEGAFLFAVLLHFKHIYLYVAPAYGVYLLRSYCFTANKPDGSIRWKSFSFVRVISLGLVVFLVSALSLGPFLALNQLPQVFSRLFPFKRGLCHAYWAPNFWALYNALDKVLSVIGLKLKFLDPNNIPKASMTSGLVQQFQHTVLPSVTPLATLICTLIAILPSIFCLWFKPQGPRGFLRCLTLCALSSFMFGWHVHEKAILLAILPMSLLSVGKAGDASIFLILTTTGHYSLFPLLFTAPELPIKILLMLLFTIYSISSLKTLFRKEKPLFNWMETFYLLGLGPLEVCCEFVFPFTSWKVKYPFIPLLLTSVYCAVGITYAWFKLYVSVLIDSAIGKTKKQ
UniProt Q02252, sequence (Q02252 whole entry, looked up): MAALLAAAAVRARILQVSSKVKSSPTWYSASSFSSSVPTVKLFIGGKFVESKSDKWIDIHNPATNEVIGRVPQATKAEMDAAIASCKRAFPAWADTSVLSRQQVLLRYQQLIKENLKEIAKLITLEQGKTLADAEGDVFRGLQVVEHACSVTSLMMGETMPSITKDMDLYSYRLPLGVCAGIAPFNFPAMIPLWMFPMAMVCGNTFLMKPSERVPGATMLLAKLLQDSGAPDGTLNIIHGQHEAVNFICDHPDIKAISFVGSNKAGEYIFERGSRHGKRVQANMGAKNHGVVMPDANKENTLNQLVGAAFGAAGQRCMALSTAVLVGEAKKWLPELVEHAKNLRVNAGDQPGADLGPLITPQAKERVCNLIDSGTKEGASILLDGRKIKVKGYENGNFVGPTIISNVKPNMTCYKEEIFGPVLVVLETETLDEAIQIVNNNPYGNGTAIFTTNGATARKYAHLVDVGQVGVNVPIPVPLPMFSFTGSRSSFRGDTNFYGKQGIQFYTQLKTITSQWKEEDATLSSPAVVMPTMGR
UniProt P07311, sequence (P07311 whole entry, looked up): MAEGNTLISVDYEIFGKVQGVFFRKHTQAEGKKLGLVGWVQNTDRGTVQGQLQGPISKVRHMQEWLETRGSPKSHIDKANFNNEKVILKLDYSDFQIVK

In the case of APOB (UniProt P04114), the log2 fold change in assay [1] was -0.009; in assay [2], 0.039; in assay [3], 0.023; in assay [4] it was -0.168; in assay [5] it was -0.109.
For ACYP1 (UniProt P07311), the log2 fold change in assay [1] is 0.019; in assay [2], -0.026; in assay [3] it was -0.036; in assay [4], 0.022; in assay [5], 0.052.
For ACIN1 (UniProt E7EQT4), in that order: 0.04, 0.015, 0.037, 0.032 and -0.118.
Regarding ALG8 (UniProt Q9BVK2), the log2 fold change in assay [1] is 0.034; in assay [2], 0.001; in assay [3] it was 0.059; in assay [4] it was -0.013; in assay [5], -0.008.
Regarding ARHGEF1 (UniProt M0QZR4), the log2 fold change in assay [1] is -0.046; in assay [2] it was 0.006; in assay [3] it was -0.017; in assay [4] it was -0.017; in assay [5], 0.004.
Turning to AMDHD2 isoform 3 (UniProt Q9Y303), the log2 fold change in assay [1] is 0.049; in assay [2], 0.016; in assay [3] it was 0.031; in assay [4], 0.037; in assay [5], -0.043.
In the same order, the values of ANKRD40 (UniProt Q6AI12) are 0.133, 0.072, 0.536, -0.156 and 0.053.
For ACOX1 isoform 2 (UniProt Q15067), the log2 fold change in assay [1] is 0.035; in assay [2], -0.002; in assay [3], -0.026; in assay [4], -0.018; in assay [5], -0.037.
Turning to ALDH6A1 (UniProt Q02252), the log2 fold change in assay [1] was 0.011; in assay [2] it was -0.111; in assay [3] it was 0; in assay [4], 0.02; in assay [5] it was -0.061.
On to AIMP2 (UniProt Q13155), for which the log2 fold change was -0.028 in assay [1]; 0.021 in assay [2]; 0.013 in assay [3]; 0.036 in assay [4]; 0.041 in assay [5].
In the same order, the values of APOBEC3C (UniProt Q9NRW3) are -0.003, 0.032, 0.013, 0.014 and -0.062.
Consider ADK, A0A5F9ZH76, for which the results for the log2 fold change in assay [1] and in assay [2] were -0.136 and 0.197, respectively.
Take ALDH2 (UniProt P05091): the log2 fold change in assay [1] was 0.029; in assay [2] it was -0.028; in assay [3] it was -0.022; in assay [4], -0.018; in assay [5], 0.01.
In the same order, the values of AFF4 (UniProt Q9UHB7) are -0.362 (active), -0.269, -0.081, -0.026 and -0.052.
For AFF1 isoform 2 (UniProt P51825), in that order: -0.109, 0.133, -0.006, -0.087 and -0.118.
ARGLU1 (UniProt Q9NWB6): the log2 fold change was 0.049 in assay [1]; 0.009 in assay [2]; 0.036 in assay [3]; -0.026 in assay [4]; 0.074 in assay [5].
For the target AGPAT1 (UniProt Q99943), the log2 fold change in assay [1] was -0.04; in assay [2] it was 0.024; in assay [3], 0.089; in assay [4], -0.038; in assay [5], -0.134.
In the same order, the values of ALDH1B1 (UniProt P30837) are 0.143, -0.021, 0.006, 0.049 and 0.019.
For ANP32E (UniProt Q9BTT0), in that order: 0.043, -0.005, -0.053, -0.038 and 0.026.
ANAPC7 (UniProt Q9UJX3): the log2 fold change was -0.008 in assay [1]; -0.003 in assay [2]; -0.002 in assay [3]; 0.023 in assay [4]; 0.048 in assay [5].
Regarding AGL (UniProt P35573), the log2 fold change in assay [1] was 0.022; in assay [2] it was 0.028; in assay [3], 0.036; in assay [4], 0.035; in assay [5] it was 0.086.
For ALG3 (UniProt Q92685), in that order: 0.002, -0.006, 0.048, -0.035 and -0.127.
AIMP2 isoform 2 (UniProt Q13155): the log2 fold change is 0.182 in assay [1] and 0.029 in assay [2].
For the target ANKRD30B (UniProt Q9BXX2), the log2 fold change in assay [1] is -0.098; in assay [2], 0.112; in assay [3] it was 0.042; in assay [4], -0.125; in assay [5], -0.407.
For ACACB (UniProt O00763), in that order: -0.018, 0.002, 0.01, 0.074 and 0.014.
